Bioassay records: PubChem BioAssay, National Center for Advancing Translational Sciences (NCATS)
An excerpt weighted towards active compounds, which were near 19% of everything screened.
TDP1 cell noCPT: qHTS for Inhibitors of human tyrosyl-DNA phosphodiesterase 1 (TDP1): qHTS in cells in absence of CPT | hit rate 15% among 420,000 | DT40 Tdp1-/- hTDP1 cells, no CPT, ATP luminescence, 48 h | AID 686978, 2013 | Potency, µM (series often up to 46.2 µM), for inactives: at the top dose activity change, negative = growth inhibition, most hits filed as inhibitors; also: potency is read from the fitted curve at half-maximal effect; % is scaled to controls: 0 for no effect and ±100 for the full control effect; nearly all actives have a fitted effect of over 55% in size
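Readout: luminescence from CellTiter-Glo after 30 min in the dark at RT. Cells: DT40 Tdp1-/- with stable hTDP1, 400/well. Exposure: compounds alone, ≥48 hr, 37 °C.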
TDP1 block: qHTS Assay for Inhibitors of Tyrosyl-DNA Phosphodiesterase (TDP1). Potency, µM (top dose mostly 130 µM), inactives show at the highest dose activity change, negative = inhibition, usual class: inhibitors. Tyrosyl-DNA phosphodiesterase 1 (Homo sapiens), Q9NUW8. hit rate 0.28% among 350,000. AID 485290, 2010. recombinant TDP1, AlphaScreen DNA substrate cleavage; also: potency is read from the fitted curve at half-maximal effect; % is scaled to controls: 0 for no effect and ±100 for the full control effect; nearly all actives have a fitted effect of over 40% in size
Target sequence (Q9NUW8 whole entry, looked up): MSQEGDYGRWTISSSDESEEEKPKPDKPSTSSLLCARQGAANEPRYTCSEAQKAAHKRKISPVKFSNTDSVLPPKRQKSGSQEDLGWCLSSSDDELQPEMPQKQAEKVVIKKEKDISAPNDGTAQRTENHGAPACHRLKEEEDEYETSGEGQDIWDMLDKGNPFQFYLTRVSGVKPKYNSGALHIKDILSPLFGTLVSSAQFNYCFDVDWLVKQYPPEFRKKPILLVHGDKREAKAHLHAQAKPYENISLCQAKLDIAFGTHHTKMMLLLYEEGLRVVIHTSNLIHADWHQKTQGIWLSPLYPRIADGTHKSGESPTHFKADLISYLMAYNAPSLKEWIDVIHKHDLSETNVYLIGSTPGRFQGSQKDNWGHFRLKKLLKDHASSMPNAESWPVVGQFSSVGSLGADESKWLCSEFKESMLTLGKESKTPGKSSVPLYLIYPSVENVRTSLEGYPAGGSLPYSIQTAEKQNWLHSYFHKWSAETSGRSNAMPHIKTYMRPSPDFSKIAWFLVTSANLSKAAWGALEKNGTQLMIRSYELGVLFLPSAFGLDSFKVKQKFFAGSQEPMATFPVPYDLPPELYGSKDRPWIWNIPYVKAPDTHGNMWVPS
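Steps: enzyme plus compound, 15 min RT; add biotin/phosphotyrosine-FITC oligonucleotide (15 nM final), react 5 min; add donor/acceptor beads (10 ug/ml final), 10 min; read AlphaScreen. Tdp1 at 1 nM final.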
TGFb inhibitor: qHTS for Inhibitors of TGF-b; Potency, µM (highest dose often 46.1 µM), for the others: at the top dose activity, negative = inhibition, actives largely listed as inhibitors; AID 588855, 2011; hit rate 1.2% among 410,000; HepG2 CAGA-GFP TGF-b/SMAD3 reporter, GFP fluorescence, 18 h; TGF-beta stimulated, 500 pg/mL final; also: potency is read from the fitted curve at half-maximal effect; % is scaled to controls: 0 for no effect and ±100 for the full control effect; nearly all actives have a fitted effect of over 65% in size
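First, reporter cells (HEPG2 CAGA-GFP) rested 2 h at 37 degrees C. Next, compounds were pinned in and TGF-beta added to 500 pg/mL final. After 18 h, GFP was imaged per cell and summed per well.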
HepG2 viability: qHTS for Inhibitors of TGF-b: Cytotox Counterscreen. AID 588856, 2011. Potency, µM (top dose mostly 46.1 µM), for inactives: at the highest dose activity change, negative = cytotoxicity, hits mostly cytotoxic. hit rate 0.76% among 410,000. HepG2 CAGA-GFP viability, ATP luminescence, 18 h; also: potency is read from the fitted curve at half-maximal effect
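HepG2 CAGA-GFP cells (1000/well, DMEM with 1% FBS) received compound, then TGF-beta at 500 pg/mL final, and were incubated 18 hours at 37 degrees C. Viability was read by CellTiter-Glo luminescence. Media-only wells were set as complete cell-killing and DMSO as no toxicity.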
IL1B secr inh: qHTS for Inhibitors of Inflammasome Signaling: IL-1-beta AlphaLISA Primary Screen; activity change, % at 57.5 µM; hit rate 4.7% among 360,000; THP-1 LPS/ATP IL-1B secretion, AlphaLISA, 16 h; active compounds read low; AID 743279, 2014; in the data active = activity change below about -50%; inconclusive = mostly about -30% to -49%; also: % is scaled to controls: 0 for no effect and ±100 for the full control effect
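Secreted IL-1B measured by AlphaLISA bead assay after 16 h compound exposure of THP-1 cells; compounds (final up to 57.5 uM) added 1 h before LPS (250 ng/mL) and ATP (1.25 mM) stimulation; lower signal means less secretion.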
TDP1 cell CPT: qHTS for Inhibitors of human tyrosyl-DNA phosphodiesterase 1 (TDP1): qHTS in cells in presence of CPT; chicken DT40 Tdp1-/-;hTDP1 cells + 20 nM CPT, ATP luminescence, 48 h; Potency, µM (titrated, usually from 46.2 µM), without a hit: top-dose activity change, negative = growth inhibition, hits mostly inhibitors; hit rate 12% among 420,000; also: potency is read from the fitted curve at half-maximal effect; % is scaled to controls: 0 for no effect and ±100 for the full control effect; nearly all actives have a fitted effect of over 55% in size
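Cell growth measured by CellTiter-Glo luminescence after a minimum 48 h, 37 C compound exposure with 20 nM CPT in Tdp1-knockout DT40 cells stably expressing hTDP1, seeded 400/well; qHTS titration format.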
Numbers without * were called inactive; ? = inconclusive; nt = no result shown; [ ] = remark or other dose. Unless noted, calls follow the shape of the dose curve; as a rule, active = well fitted curve in the direction sought with a large enough effect; inconclusive = small, poorly fitted or top-dose-only effect, or another doubt; inactive = no such curve, though single readings can be large; an effect the other way counts as inactive or inconclusive.

SMILES | TDP1 cell noCPT | TDP1 block | TGFb inhibitor | HepG2 viability | IL1B secr inh | TDP1 cell CPT
Cc1ccc(Cl)cc1NC(=O)c1oc2ccc(S(=O)(=O)N(C)C3CCCCC3)cc2c1C | ? | -2.6% | -9.6% | 0.9% | nt | 20.6µM*
CC1CCCC(NC(=O)COC(=O)COc2ccc(C#N)cc2)C1C (configuration not stated) | -1.5% | 0.3% | 17.0% | 9.0% | 14.9 | 8.2%
O=C(Nc1ccc(Cl)cc1)N1CCN(c2ccc3nnc(-c4ccccc4)n3n2)CC1 | nt | -1.0% | 3.2% | -31.2% | nt | nt
COc1ccc(CCNC(=O)C(=O)NCCC2CCCCN2S(=O)(=O)c2ccccc2)cc1 (configuration not stated) | 23.1µM* | 0.0% | 5.6% | -3.4% | 8.9 | 23.1µM*
O=C(Nc1ccccc1)Nc1ccc2snnc2c1 | 18.4µM* | 1.9%[56.1 µM] | ? | -19.9% | -19.1 | ?
CCOC(=O)c1c(N)sc2c1CCC(CC)C2 (configuration not stated) | -15.7% | 5.6% | 1.1% | -6.9% | -13.1 | 1.5%
Cc1ccc(Cl)cc1NC(=O)/C(C#N)=C/c1c(C)n(Cc2ccccc2)c2ccccc12 | ? | 0.4%[12.3 µM] | -25.0% | -35.4% | nt | ?
COc1ccc(/C=c2\[nH]c(=O)/c(=C/c3ccc(OC)cc3)[nH]c2=O)cc1 | -0.8% | nt | ? | -31.4% | nt | -0.4%
Cc1ccc(N(Cc2cccs2)C(=O)C(C)Oc2ccc(Cl)c(C)c2)cc1 (configuration not stated) | 9.2µM* | ? | ? | -29.3% | nt | 11.6µM*
O=C(Nc1ccccc1)NC1CCCCCCC1 | 29.1µM* | nt | 0.9% | -7.2% | ? | ?
Nc1ccc(O)c(-c2nc3ccccc3s2)c1 | 16.4µM* | ? | -6.0% | -10.4% | -6.7 | 13µM*
COc1cccc(CN(C)CC(=O)NCc2ccc(F)cc2)c1OC | -29.3% | nt | 0.0% | -0.4% | 7.2 | -23.2%
CCOc1ccc(N(CC(=O)NCCSc2ccccn2)S(=O)(=O)c2ccc(Cl)cc2)cc1 | ? | 2.0% | 10.3% | -16.8% | 5.3 | ?
COc1ccc(CNC(=O)C2(CC3CC(c4ccccc4)=NO3)CCN(C(=O)CCCCCBr)CC2)cc1 (configuration not stated) | ? | nt | -5.8% | -14.2% | -8.9 | 9.2µM*
CN(C)c1ccc(C(CNS(=O)(=O)c2ccc(Br)cc2)N2CCOCC2)cc1 (configuration not stated) | ? | 3.8% | ? | -22.6% | nt | ?
CC1C(=O)N(Cc2cn(CCC3OCCCO3)nn2)CCS(=O)(=O)N1Cc1ccc(-c2ccc(Cl)nc2)cc1 (configuration not stated) | ? | nt | 0.9% | -2.5% | 19.6 | ?
COc1cc(-c2nc3ccc(C)cn3c2Nc2ccc(Cl)cc2)ccc1O | 18.4µM* | 10.0% | ? | 15.8µM* | nt | 16.4µM*
COc1ccccc1N1CCN(C(=O)C2CCN(S(=O)(=O)c3ccc4c(c3)CC(C)N4C(C)=O)CC2)CC1 (configuration not stated) | 11.6µM* | 5.2% | -1.3% | -3.7% | 21.8 | ?
O=C(O)/C=C/c1cn(-c2ccccc2)nc1-c1ccc2c(c1)OCCO2 | ? | -6.0% | 2.4% | -4.0% | 25.7 | -12.7%
CCOC(=O)N1CCN(C(=O)c2ccc3c(c2)N(C)C(=O)/C(=C\c2ccc(OCC)c(OC)c2)S3)CC1 | 16.4µM* | 8.5% | ? | -12.7% | ? | ?
COC(=O)c1ccc2nc(-c3ccc(F)cc3)c(Cc3cccc(F)c3)n2c1 | -28.3% | nt | nt | nt | 0.0 | -27.9%
COc1ccccc1N1CCN(C(=O)C2CCN(S(=O)(=O)c3ccc4c(c3)CC(C)N4C(=O)C3CC3)CC2)CC1 (configuration not stated) | ? | 3.6% | -19.4% | -29.2% | -52.6* | ?
CCOc1ccc(-c2cc(C(=O)NCc3ccc(C)cc3)c3ccccc3n2)cc1 | -13.5% | 0.0% | ? | 0.2% | nt | -16.6%
